Holding throughout (experiment): NCI-60 one-dose screen, 48 h (100 = growth as untreated, 0 = no growth, -100 = all killed)
For one assay, the system named is NCI-H23 lung. Conditions: 10 µM unless noted.
Another assay deals with NCI-H226 lung. To be noted: 10 µM unless noted.
In the next assay the test system is NCI-H322M lung. Conditions: 10 µM unless noted.
The next assay concerns HOP-62 NSCLC. To be noted: 10 µM unless noted.
A further assay has as its system NCI-H460 lung. Conditions: 10 µM unless noted.
Another assay concerns HOP-92 NSCLC. Conditions: 10 µM.
The next assay concerns A549/ATCC NSCLC. Conditions: 10 µM unless noted.
Another assay deals with 786-0 renal. To be noted: 10 µM unless noted.
For another assay, the system named is COLO 205 colon. To be noted: 10 µM unless noted.
The test system of the next assay is DU-145 prostate. Conditions: 10 µM unless noted.
A further assay deals with K-562 leukemia. To be noted: 10 µM unless noted.
Another assay relates to MALME-3M melanoma. To be noted: 10 µM unless noted.
For a further assay, the system named is MDA-MB-231 breast. Conditions: 10 µM unless noted.
A further assay deals with RXF 393 renal. Conditions: 10 µM unless noted.
Another assay concerns SF-268 CNS. Conditions: 10 µM unless noted.
The subject of the next assay is SF-295 CNS. To be noted: 10 µM unless noted.
The test system of the next assay is SF-539 CNS. Conditions: 10 µM unless noted.
The subject of a further assay is UACC-257 melanoma. To be noted: 10 µM unless noted.
The test system of another assay is M14 melanoma. Conditions: 10 µM unless noted.
Another assay has as its system NCI-H522 lung. To be noted: 10 µM unless noted.

This is part of a sample that, as a whole, favours compounds with a hit. Of some 83,000 tested, about 20% had one in any assay.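 For each line, cells grew in 96-well plates with the test compound present at a single concentration for 48 hours.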 Unmarked numbers belong to inactive results. Active and inactive are the calls of the source. How the source made its calls: active means growth percent below 10; inactive means the rest.

Consider `COc1cc(-c2nn(C(C)(C)C)cc2-c2ccnc(NCCCNS(=O)(=O)c3ccc(C)cc3)n2)ccc1Cl`, for which the growth in the assay with NCI-H23 lung was 84.1%; in the assay with NCI-H226 lung, 70.9%; in the assay with NCI-H322M lung, 86%; with HOP-62 NSCLC it was 70.8%; in the assay with NCI-H460 lung, 86.7%; with HOP-92 NSCLC, 70.2%. Further, the growth in the assay on A549/ATCC NSCLC was 59.7%; with 786-0 renal it was 83.2%; with COLO 205 colon, 107%; with DU-145 prostate, 74%; in the assay on K-562 leukemia, 57.7%; with MALME-3M melanoma it was 94.4%. For the same molecule, the growth with MDA-MB-231 breast is 58.4%; in the assay on RXF 393 renal, 4.95% (active); in the assay with SF-268 CNS, 63.9%; in the assay with SF-295 CNS, 88%; with SF-539 CNS, 91.3%; with UACC-257 melanoma, 94.6%. Further, in the assay on M14 melanoma, the growth was 90.5%.

As to `Cc1noc(C)c1CSc1nc2ccccc2n1-c1ccccc1`, the growth is 90.9% in the assay with NCI-H23 lung; 95.6% in the assay with NCI-H226 lung; 104% with NCI-H322M lung; 69% in the assay with HOP-62 NSCLC; 107% with NCI-H460 lung; 74.7% in the assay with HOP-92 NSCLC. In addition, the growth in the assay with A549/ATCC NSCLC is 91.2%; with 786-0 renal, 82.6%; in the assay on COLO 205 colon, 105%; in the assay on DU-145 prostate it was 86.4%; in the assay on K-562 leukemia it was 88.6%; with MALME-3M melanoma, 118%. For the same molecule, the growth in the assay on MDA-MB-231 breast was 81.5%; with RXF 393 renal it was 60.4%; with SF-268 CNS, 85.7%; with SF-295 CNS, 98.1%; with SF-539 CNS it was 95.3%; in the assay on UACC-257 melanoma, 110%. Besides, the growth in the assay with M14 melanoma is 104%.

`COc1ccc(/C(N)=N/C(N)=N/c2nc3ccccc3s2)cc1`: the growth in the assay with NCI-H23 lung was 67.8%; in the assay on NCI-H226 lung, 77.8%; in the assay on NCI-H322M lung it was 98.4%; with HOP-62 NSCLC, 24.5%; in the assay with NCI-H460 lung, 82.5%; in the assay on HOP-92 NSCLC, 85.5%. The growth in the assay on A549/ATCC NSCLC was 33.1%; with 786-0 renal, 79%; with COLO 205 colon, 103%; with DU-145 prostate it was 81%; in the assay with K-562 leukemia, 32.9%; in the assay with MALME-3M melanoma it was 94.4%. In addition, the growth was 76% in the assay on MDA-MB-231 breast; 65.7% in the assay with RXF 393 renal; 78.9% in the assay with SF-268 CNS; 52% with SF-295 CNS; 90.5% in the assay with SF-539 CNS; 98.5% in the assay with UACC-257 melanoma. For the same molecule, the growth in the assay with M14 melanoma was 81.4%.

In the case of `C=C(C=O)[C@@H]1CC[C@]2(CO)CC[C@]3(C)[C@H](CC[C@@H]4[C@@]5(C)CCCNC(C)(C)[C@@H]5CC[C@]43C)[C@@H]12`, the growth in the assay with NCI-H23 lung was 63.5%; in the assay on NCI-H226 lung it was 76.5%; in the assay with NCI-H322M lung, 95.8%; in the assay on HOP-62 NSCLC, 88.9%; with NCI-H460 lung, 86%; with NCI-H522 lung, 77.6%. The growth in the assay on A549/ATCC NSCLC was 81.1%; in the assay with 786-0 renal it was 94.3%; in the assay with COLO 205 colon it was 77.3%; with DU-145 prostate, 53%; in the assay on K-562 leukemia it was -1.23% (active); in the assay on MALME-3M melanoma it was 67%. For the same molecule, the growth was 90.8% in the assay with MDA-MB-231 breast; 94.2% in the assay on RXF 393 renal; 83.9% with SF-268 CNS; 83.1% in the assay on SF-295 CNS; 71.8% in the assay with SF-539 CNS; 72.3% in the assay with UACC-257 melanoma.

`COc1ccc(C2c3sc4c(C)cccc4c3Oc3nc(CC(=O)Nc4ccccc4)[nH]c(=O)c32)cc1` (configuration not stated): the growth in the assay with NCI-H23 lung was 62.2%; in the assay on NCI-H226 lung, 65.8%; with NCI-H322M lung, 95.4%; with HOP-62 NSCLC it was 60.5%; with NCI-H460 lung, 87.1%; with HOP-92 NSCLC it was 59.1%. Also, the growth was 93.7% with A549/ATCC NSCLC; 95.3% with 786-0 renal; 106% in the assay on COLO 205 colon; 83.7% in the assay on DU-145 prostate; 52.1% with K-562 leukemia; 98% in the assay on MALME-3M melanoma. For the same molecule, the growth is 69.8% in the assay on MDA-MB-231 breast; 8.26% (active) in the assay on RXF 393 renal; 77.4% in the assay with SF-268 CNS; 83.1% in the assay with SF-295 CNS; 86.9% with SF-539 CNS; 94.9% in the assay on UACC-257 melanoma. Besides, the growth with M14 melanoma was 89%.

As to `Cc1ccc2c(c1)C(=O)/C(=C/c1cccc(F)c1)S2`, the growth in the assay with NCI-H23 lung was 101%; with NCI-H226 lung, 88.5%; in the assay with NCI-H322M lung it was 98.2%; with HOP-62 NSCLC, 109%; with NCI-H460 lung, 105%; in the assay on NCI-H522 lung it was 93.2%. In addition, the growth in the assay with A549/ATCC NSCLC is 107%; in the assay on 786-0 renal, 103%; with COLO 205 colon it was 112%; in the assay with DU-145 prostate, 111%; with K-562 leukemia it was 90.7%; with MALME-3M melanoma, 97.9%. Further, the growth in the assay with MDA-MB-231 breast was 99.8%; in the assay with RXF 393 renal, 96.6%; with SF-268 CNS it was 101%; in the assay on SF-295 CNS, 105%; with SF-539 CNS, 100%; with UACC-257 melanoma it was 103%.

The record behind these values is PubChem BioAssay (NCI).
